Bioassay records as filed in PubChem BioAssay.
This excerpt belongs to a sample that is enriched for hits.
mHTT-CaM PPI inh: mHTT-calmodulin interaction abrogation; P42858; AlphaScreen His-mHTT/GST-CaM binding, luminescence; inhibition, % at 15 µM; 3.6% of 190,000 active; AID 1671202;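 note: 0% = both proteins with DMSO and 100% = one protein alone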
Pf apPOL block: Pf-apPOL DNA polymerase inhibition; Recombinant Pf-apPOL, molecular beacon fluorescence, 1.5 h; inhibition, % at 10 µM; 0.25% of 210,000 active; AID 1794808
* = called active by the depositor. Cut-off read from the data, not from the text of the source: active = inhibition above about 50%; inactive = the rest.

For COc1cc(/C=C/[N+](=O)[O-])cc(I)c1OCc1ccccc1 the results were mHTT-CaM PPI inh 4 and Pf apPOL block -4.
`CCN(CC)C(=O)Cn1cc(/C=C2\C(=O)NC(=O)N(c3ccccc3F)C2=O)c2ccccc21` gave mHTT-CaM PPI inh 62* and Pf apPOL block -3.
For COc1ccc(CC(=O)N2CCN(Cc3csc(-c4ccccc4)n3)CC2)cc1OC the results were mHTT-CaM PPI inh 1 and Pf apPOL block -10.
`COc1ccccc1C1N(c2ccccn2)C(=O)C2CCCN21` (stereo not given) gave mHTT-CaM PPI inh 2 and Pf apPOL block -8.
Screening CCN(CC)C(=O)c1ccc2c(c1)C1C=CCC1C(C(=O)O)N2 (stereo not given) returned mHTT-CaM PPI inh 76* and Pf apPOL block 2.
COc1ccc(NC(=O)N2CCC3(C2)C(=O)Nc2ccc(OC)cc23)cc1 (stereo not given) was read as mHTT-CaM PPI inh 19 and Pf apPOL block -6.
For Fc1cccc(CN2CCN(Cc3ccccc3)CC2)c1 the results were mHTT-CaM PPI inh -3 and Pf apPOL block -6.
For CCN1CCN(Cc2ccc(N(C)C)cc2)CC1 the results were mHTT-CaM PPI inh 37 and Pf apPOL block -5.
Screening COc1cc(/C=C(\C)[N+](=O)[O-])cc(Br)c1O returned mHTT-CaM PPI inh 23 and Pf apPOL block -1.
COc1ccc(N2CCN(Cc3ccc(Cl)c(Cl)c3)CC2)cc1 was read as mHTT-CaM PPI inh 65* and Pf apPOL block -5.
COc1ccc(CCN(C)Cc2cccc(F)c2)cc1OC was read as mHTT-CaM PPI inh -2 and Pf apPOL block 0.
Screening CC1N=C(c2ccccc2)c2ccccc2N(CC(=O)Nc2cccc(Cl)c2)C1=O (stereo not given) returned mHTT-CaM PPI inh 22 and Pf apPOL block -11.
Screening CCn1cc(C(=O)NCc2cccc(Br)c2)c2cccnc21 returned mHTT-CaM PPI inh 58* and Pf apPOL block -19.
`Brc1cccc(C2CC(c3cccnc3)Nc3nnnn32)c1` (stereo not given) gave mHTT-CaM PPI inh -3 and Pf apPOL block 9.
O=[N+]([O-])c1ccc(N2CCCCC2)c2nonc12 was read as Pf apPOL block -122.
For CC12CN3CC(C)(CN(C1)C3c1cccs1)C2=O (stereo not given) the results were mHTT-CaM PPI inh -4 and Pf apPOL block -1.
`OC(CN(Cc1ccccc1)Cc1ccccc1)c1ccc2cc[nH]c2c1` (stereo not given) gave mHTT-CaM PPI inh 68* and Pf apPOL block 3.
CCN1C(=O)NC(=O)/C(=C/c2cn(CC(=O)NCCOC)c3ccccc23)C1=O was read as mHTT-CaM PPI inh 5 and Pf apPOL block -6.
For Cc1c(C(=O)O)nnn1Cc1c(F)cccc1Cl the results were mHTT-CaM PPI inh -16 and Pf apPOL block 1.
For O=C(CCN1CCOCC1)Nc1ccc(Br)cc1C(=O)c1ccccc1 the results were mHTT-CaM PPI inh 81* and Pf apPOL block -2.
For COc1cccc(C2=NOC(C(=O)N3CCC4(CC3)OCCO4)C2)c1OC (stereo not given) the results were mHTT-CaM PPI inh -2 and Pf apPOL block -3.
CC1N=C(c2ccccc2)c2ccccc2N(CC(=O)NCc2ccco2)C1=O (stereo not given) was read as mHTT-CaM PPI inh 1 and Pf apPOL block -15.
Screening OCCN1CCN(Cc2ccc(Cl)cc2Cl)CC1 returned mHTT-CaM PPI inh -6 and Pf apPOL block -3.
`COc1ccccc1CCNCc1cc(OC)c(OC)c(OC)c1` gave mHTT-CaM PPI inh -8 and Pf apPOL block -7.
For COc1ccc(Cl)cc1NC(=O)C1c2ccccc2C(=O)N2CCCCC12 (stereo not given) the results were mHTT-CaM PPI inh 2 and Pf apPOL block -5.
Screening N#CC1=C(N)C(C#N)(C#N)C(c2ccccc2C(F)(F)F)C2CSCC=C12 (stereo not given) returned mHTT-CaM PPI inh 55* and Pf apPOL block -3.
For Nc1nc2ccccc2c(-c2cccc3ccccc23)c1CN1CC1 the results were mHTT-CaM PPI inh 98*.
For CCn1cc(C(=O)NCc2ccc(F)cc2)c2cccnc21 the results were mHTT-CaM PPI inh -6 and Pf apPOL block -24.
O=c1c2ccccc2nc(/C=C/c2ccc([N+](=O)[O-])cc2)n1-c1cccc(O)c1 was read as mHTT-CaM PPI inh 24 and Pf apPOL block -7.
`O=C1NC(=S)NC(=O)C1=Cc1ccco1` gave Pf apPOL block 91*.
COc1ccc(Br)cc1CN1CCN(c2ccc(F)cc2)CC1 was read as mHTT-CaM PPI inh 19 and Pf apPOL block -14.
Screening CCOc1cc(/C=C/[N+](=O)[O-])cc(I)c1O returned mHTT-CaM PPI inh 57* and Pf apPOL block -2.
For CCn1cc(C(=O)NCc2ccc3c(c2)OCO3)c2cccnc21 the results were mHTT-CaM PPI inh 12 and Pf apPOL block -11.
Screening O=c1oc2ccccc2c(O)c1C1c2ccccc2Oc2c1c(=O)oc1ccccc21 (stereo not given) returned mHTT-CaM PPI inh 4.
For COc1ccc(NC(=O)CN2C(=O)CN=C(c3ccccc3)c3cc(Cl)ccc32)cc1OC the results were mHTT-CaM PPI inh 76* and Pf apPOL block -18.
COCCN1CCC(N2CCCN(C(=O)COc3cccc(C)c3)CC2)C1=O (stereo not given) was read as mHTT-CaM PPI inh 22 and Pf apPOL block 1.
Screening O=C(c1nccs1)C1CCCN1 (stereo not given) returned mHTT-CaM PPI inh 98*.
`O=C1NC(=O)C(=Cc2ccc(-c3ccc([N+](=O)[O-])cc3)o2)C(=O)N1` gave Pf apPOL block 15.
For COc1cc(/C=C/[N+](=O)[O-])cc(Br)c1O the results were mHTT-CaM PPI inh 52* and Pf apPOL block -1.
`COc1cccc(C2C3C(=NN2C(C)=O)C2CCN3CC2)c1OC` (stereo not given) gave mHTT-CaM PPI inh -6 and Pf apPOL block -8.
For Cc1ccccc1-n1c(/C=C2\C(=O)N(C)c3ccccc32)nc2ccccc2c1=O the results were mHTT-CaM PPI inh 65* and Pf apPOL block -1.
Screening Cc1[nH]c2ccccc2c1CCCNC1CCCCC1 returned mHTT-CaM PPI inh 10 and Pf apPOL block -5.
Screening Cc1cccc(NC(=O)CN2C(=O)CN=C(c3ccccc3)c3cc(Cl)ccc32)c1C returned mHTT-CaM PPI inh 54* and Pf apPOL block -20.
CC(c1c(O)c2ccccc2oc1=O)c1c(O)c2ccccc2oc1=O was read as mHTT-CaM PPI inh 5 and Pf apPOL block 1.
`Cn1c(=O)n(C2CCNCC2)c2ncncc21` gave mHTT-CaM PPI inh -3 and Pf apPOL block 14.
CCN1C(=O)NC(=O)/C(=C/c2cn(CC(=O)N3CCCCC3)c3ccccc23)C1=O was read as mHTT-CaM PPI inh 7 and Pf apPOL block 1.
Cc1nc(C(=O)Nc2ccc3c(c2)OCO3)c(C)n1C1CCN(C)CC1 was read as mHTT-CaM PPI inh 71* and Pf apPOL block -2.
O=c1ccsn1-c1cccc(Cl)c1F was read as Pf apPOL block 93*.
`COc1cc2c(cc1OC)C1c3cc([N+](=O)[O-])ccc3Oc3cc(C#N)c(C#N)cc3N1CC2` (stereo not given) gave mHTT-CaM PPI inh 13 and Pf apPOL block -2.
Screening Cc1cc(C)c2c(CN3CC4CC(C3)c3cccc(=O)n3C4)cc(=O)oc2c1 (stereo not given) returned mHTT-CaM PPI inh -3 and Pf apPOL block -5.
CC12CCC3(C[C@@H]1CCC1C2CCC2(C)C1CC[C@@]2(C)O)OCCO3 (stereo not given in full) was read as Pf apPOL block -8.
Screening Brc1ccc2c(c1)C1C=CCC1C(c1cccnc1)N2 (stereo not given) returned mHTT-CaM PPI inh 85* and Pf apPOL block -4.
